Reference: PubChem BioAssay AID995 (National Center for Advancing Translational Sciences (NCATS), 2007)
The campaign covered roughly 72,000 compounds. About 710 (0.99%) were called active. Roughly 7% stayed inconclusive and do not appear here. This excerpt belongs to a sample that is enriched for actives. Values without a mark were called inactive. The call rests on the fitted dose curve; in most records, active means well fitted inhibition curve with a large enough effect; inconclusive means small, poorly fitted or top-dose-only effect; inactive means no such curve, though single readings can be large or run the other way.

Assay: qHTS Assay for Inhibitors of the ERK Signaling Pathway using a Homogeneous Screening Assay; further: nearly all actives have a fitted effect of over 55% in size
Conditions: HEK293-V1b, vasopressin-stimulated pERK AlphaScreen; series mostly up to 57.5 µM; activity, negative = inhibition: at the top concentration
Source text: qHTS Assay for Inhibitors of the ERK Signaling Pathway using a Homogeneous Screening Assay; further: nearly all actives have a fitted effect of over 55% in size
NIH Chemical Genomics Center [NCGC]
NIH Molecular Libraries Screening Centers Network [MLSCN]
Assay Submitter (PI): Dr. Wei Zheng, NCGC/NIH
The Ras/extracellular-signal-regulated kinase (ERK) mitogen activated protein (MAP) kinase signaling pathway (ERK1/2 cascade) plays is a key role in transmitting signals from the cell surface to the nucleus (Nishida and Gotoh 1993; Chang and Karin, 2001). The cascade is initiated by the small G-protein Ras, which recruits Raf […], where activation occurs. Alternatively, this pathway can be activated by elevating intracellular cAMP.
Activation of the ERK pathway is essential in increased cell division and cell survival. Sustained and constitutive activation of the ERK pathway, however, has been linked to uncontrolled cell proliferation, increased cell survival, and tumor progression. Thus, the ERK has been as an attractive target for cancer chemotherapy in the past few years (Sebolt-Leopold and Herrera, 2004). Given its physiological and pathological importance, assessment of ERK phosphorylation has been broadly performed in both basic research and drug discovery. Most assays for the measurement of ERK phosphorylation use the antibody-based detection methods, such as western blot and ELISA. These assays require multiple reagent additions with cell wash steps and are not suitable for high throughout screening.
The current cell-based ERK phosphorylation assay was performed using AlphaScreen platform. AlphaScreen is a two bead-based proximity-dependent chemical energy transfer luminescent assay platform. The assay reagents (ERK SureFire(TM) kit) were supplied from TGR BioSciences (Australia). In the presence of specific antibodies, phosphorylated ERK will bring "donor" and "acceptor" beads to a proximity range (<200 nm), and subsequently lead a chemical luminescent reaction upon exciting donor beads with 680 nm laser. To exclude the assay-related false positives, we used a biotinylated rabbit IgG to perform counter-screen. The biotinylated antibody mimics the phosphorylated ERK1/2 for bringing streptavidin coated beads and protein-A coated beads to a proximity range for the AlphaScreen detection.
NCGC Assay Protocol Summary:
HEK293 cells stably expressing type-1 vasopressin receptor (V1b) were maintained in DMEM medium (Invitrogen, Carlsbad, CA) at 37C under a humidified atmosphere containing 5% CO2 and 95% air. The medium contained 10% FBS, 2 mM L-glutamine, non-essential amino acid, pyruvate and 50 U/ml penicillin and 50 ug/ml streptomycin (Invitrogen). The aliquots of frozen cells were stored at -135C and used for the compound screening. All compounds were screened as titrations from 0.6 nM to 46 uM final concentration. Vasopressin was used to stimulate the ERK phosphorylation pathway. The ERK phosphorylation in cells was determined using an AlphaScreen assay kit provided by PerkinElmer. Data were normalized to the controls for basal activity (DMSO only) and 100% activation (25 nM vasopressin). AC50 values were determined from concentration-response data modeled with the standard Hill equation.
(1) Seed 4 ul/well of resuspended frozen HEK293 cells containing 2000 cells in white 1536-well plates for overnight with 1% FBS at 37C under a humidified atmosphere containing 5% CO2 and 95% air.
(2) Add 23 nL compounds in DMSO solution. The final titration was 0.6 nM to 46 uM.
(3) Incubate at 37C for 30 min.
(4) Dispense 0.5uL vasopressin (25 nM in final)
(5) Incubate at 37C for 5 min.
(6) Dispense 0.5uL of 1:2 diluted 5x lysis buffer.
(7) Incubate at 37C for 10 min.
(8) Dispense 1.5uL of mixture of activation buffer and reaction buffer with AlphaScreen beads (streptavidin donor beads and protein-A acceptor beads, 10 ng/well for each).
(9) Incubate at room temperature for 5 hr.
(10) Detect the assay plate in an EnVision plate reader (PerkinElmer) using the AlphaScreen detection mode.
[…]
On the % scale 0 is the no-effect control and ±100 the full control effect; potency means the concentration at half of the fitted maximal effect.

SMILES | activity, negative = inhibition | Potency
COc1ccc(OC)c(NC(=O)CSc2nc3cccnc3n2C)c1 |  | 20 µM (active)
CN(C(=O)CN(CCO)CC(=O)N(C)C(C)(C)Cc1ccccc1)C(C)(C)Cc1ccccc1 |  | inactive
CO[C@H]1COC(=O)[C@@H](OCc2ccccc2)/C=C\[C@H](C)[C@@H](OC)COC(=O)[C@H](OCc2ccccc2)/C=C\[C@@H]1C | 30% [at 11.5 µM] | 
O=C(O)COc1nsnc1N1CCOCC1 | -7.11% | 
C=CC(=O)OCCOCCOCCOCCOC(=O)C=C |  | inactive
CCOC(=O)c1cnc(SCC(=O)NCc2ccco2)nc1N |  | 25.1 µM (active)
COC(=O)NC(c1ccccc1)[C@]1(C(C)=O)CCCC1=O (stereo partly specified) | -3.18% [at 11.5 µM] | 
CC(=O)c1cccc(NC(=O)c2ccncc2)c1 | 12.2% | 
COC(=O)CC1C(C)(C)C(OC(C)=O)C2CC3=C4CC(=O)OC(c5ccoc5)[C@]4(C)CCC3[C@@]1(C)C2=O (stereo partly specified) | 22.3% | 
Oc1ccc(O)c2c(O)cccc12 | -3.49% | 
O=C(CSc1nnc(-c2cccs2)n1Cc1ccco1)c1ccc2c(c1)OCO2 |  | 31.6 µM (active)
Cc1cccc(CNc2cc(-c3ccccc3Cl)ncn2)c1 | -19.9% | 
O=C(CSc1n[nH]c(-c2cccnc2)n1)Nc1ccnc2ccccc12 |  | 20 µM (active)
Oc1cc(O)c2c(c1)OC(c1ccc(O)c(O)c1)C(O)C2 (stereo unspecified) | -17.9% | 
C=CCn1c(SCC(=O)Nc2nc3ccccc3s2)nnc1-c1ccccc1O |  | 15.8 µM (active)
Oc1ccc2c(c1)OCC1c3cc4c(cc3OC21)OCO4 (stereo unspecified) | 3.05% | 

SMILES | activity, negative = inhibition | Potency
CCC1=C(OC(=O)N(CC)CC)N2C(=O)OC(=NCC3CC3)[C@]2(C)[C@H]2C1=CC[C@H]1C(=O)N(CC(=O)OC)C(=O)[C@H]12 | 3% | 
COc1ccccc1N1CCN(CCN2C(=O)c3ccccc3C(C)(C)C2=O)CC1 | -25.3% | 
C=C1C(=O)C23C(O)C1CCC2[C@]12COC3(O)C(O)C1C(C)(C)CC[C@H]2O (stereo partly specified) | 85.6% | 
N#Cc1ccccc1-c1ccc2ncnc(NCc3cccnc3)c2c1 | -12.3% | 
CC1=C(/C=C/C(C)=C/C=C/C(C)=C/C=C/C=C(C)/C=C/C=C(C)/C=C/C2=C(C)CCCC2(C)C)C(C)(C)CCC1 | 14.6% | 
Fc1ccc(-c2nnc3sc(-c4ccc5c(c4)OCO5)nn23)cc1 | 6.41% | 
COc1ccc(C2CC(=O)c3c(O)cc(OC4OC(COC5OC(C)C(O)C(O)C5O)C(O)C(O)C4O)cc3O2)cc1O (stereo unspecified) | 25% | 
CC(C)=CC1C(C(=O)O)C1(C)C (stereo unspecified) | -10.2% | 
COC(=O)[C@@H]1C[C@H]2CC[C@H](O)C[C@H]2N1Cc1ccc(N2CCN(C)CC2)cc1 | 11.9% | 
N#CC1=C(N)OC2=C(C(=O)CCC2)C1C1CC=CCC1 (stereo unspecified) | -8.42% | 
N#Cc1cc2[nH]c(=O)c(=O)[nH]c2cc1[N+](=O)[O-] | -0.943% | 
Cc1noc(C)c1-c1nccc(N2CCOCC2)n1 | -10.5% | 
CN(C)/C=N/c1cc(=O)n(C)c(=O)n1CC1CC1 | 0.0595% | 
c1ccc(CCN2CCN=C2Cc2ccccc2)cc1 | 9.2% [at 11.5 µM] | 
COc1ncc2nc(-c3ccc(Cl)cc3)c(=O)n(C)c2n1 | -0.77% | 
